Data: the OligoGym collection

The sequences below were run against TMEM156 (assay: pooled miR-30 sensor sort-seq; sequence = guide strand). Details: shRNA.
Note: reference of the scale not given here.

Row | Sequence | sensor-assay potency score (higher = more potent)
1 | TTTGTCTCTATGACTCTGCCAC | -0.207
2 | TTTGCTTTCACTTCCATTGATC | -0.423
3 | TTCCTGAGAAATAAAATCCATG | -1.19

Each sequence was assayed against TMEM158 in the same assay as above. Details: shRNA.

Row | Sequence | sensor-assay potency score (higher = more potent)
4 | TACGGTTCAGCCGCCAGCCCGG | -1.31
5 | TAGGTCGCACTGGAAGCCCCGC | -0.714
6 | TGATGTTGCACGGCGCCGCCGC | -0.887
7 | ATGACCAGGGTCATGAAGCAGG | -1.09
8 | TTAAACATCTGCTTTTCGGAAC | -0.542
9 | TCCAGGCTGAAGTCTAGGCAGC | -1.79
10 | TAACGATAACTACAGCACGAAG | -1.77
11 | TCGCACTGGAAGCCCCGCGGGC | -1.57
12 | TTTTCTGCCATGAATCTAGGGC | -0.129
13 | AAGAGCAGTAGGTCGCACTGGA | 0.351
14 | TAGCAATTTAATCTTTTTGTTT | -1.1
15 | TATAAAACAAATACACAGGATT | -0.653
